Data on eight compounds can be found in PubChem BioAssay (EPA / NIEHS).

Calls of active or inactive are those of the source. Rule for the calls: active = hit-call score of the fitted dose curve at least 0.9, where 1 is the maximum; inactive = score below 0.9.

A short description of experiment [1]: ATG_GRE_CIS: Attagene CIS-FACTORIAL HepG2 Assay for human Glucocorticoid Response Elements (GRE) (AID 2282947). As to conditions: HepG2 GRE cis-reporter, Attagene multiplex mRNA; actives raise or lower the signal. Put shortly:
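Following 24 h chemical exposure of transiently transfected HepG2 cells, total RNA was reverse-transcribed and reporter cDNA amplified, fluorescently labelled and sized by capillary electrophoresis. Signal gain or loss was fitted relative to DMSO vehicle.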

Experiment [2] can be described thus: ATG_ISRE_CIS: Attagene CIS-FACTORIAL HepG2 Assay for human Interferon Regulatory Factor 1 (IRF1) binding to an Interferon-Stimulated Response Element (ISRE) (AID 2282948). As to conditions: HepG2 ISRE cis-reporter (Attagene), mRNA transcription readout; actives raise or lower the signal. The method, boiled down:
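Transiently transfected HepG2 cells carrying cis-element reporter units, dosed 24 hours. Reporter mRNA quantified by RT-PCR, fluorescent primer extension, HpaI digestion and capillary electrophoresis. Bidirectional fitting relative to DMSO.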

Experiment [3] in a line: ATG_M_32_CIS: Attagene CIS-FACTORIAL HepG2 Assay for M32 Transcription Factor (Internal Marker) (AID 2282949).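 Note: background control marker of the multiplexed CIS panel rather than a real target.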 As to conditions: HepG2 Attagene cis-factorial M32 reporter, mRNA; actives raise or lower the signal. The method, boiled down: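 HepG2 cells transiently transfected with multiplexed cis-regulated reporter units, dosed 24 h. Reporter mRNA quantified by RT-PCR, 6-FAM labelling, HpaI digestion and capillary electrophoresis; bidirectional fit vs DMSO.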

A short description of experiment [4]: ATG_M_06_CIS: Attagene CIS-FACTORIAL HepG2 Assay for M06 Transcription Factor (Internal Marker) (AID 2282950). As to conditions: HepG2 Attagene CIS-FACTORIAL M06 internal marker reporter; actives raise or lower the signal. The method, boiled down: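 Fluorescence-labelled RT-PCR products from cis-promoter reporter units, cut with HpaI and resolved by capillary electrophoresis, give the signal. Cells are human HepG2, dosed for 24 h. Serves as background control, fitted relative to DMSO.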

Experiment [5] deals with Hypoxia-inducible factor 1-alpha (Homo sapiens) (UniProt Q16665). Kind of experiment: ATG_HIF1a_CIS: Attagene CIS-FACTORIAL HepG2 Assay for human Hypoxia Inducible Factor 1 (HIF1A) (AID 2282951). As to conditions: HepG2 Attagene cis-factorial HIF1a reporter transcription; actives raise or lower the signal. Put shortly:
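Transient MRTU transfection of human HepG2 liver cells, 24 h compound treatment, then total RNA isolation, oligo(dT) reverse transcription, PCR amplification, fluorescent labelling and capillary electrophoresis of reporter fragments. Gain or loss relative to DMSO.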

Experiment [6] has as its target Hepatocyte nuclear factor 6 (Homo sapiens) (UniProt Q9UBC0). The experiment can be described thus: ATG_HNF6_CIS: Attagene CIS-FACTORIAL HepG2 Assay for human Hepatocyte Nuclear Factor 6 (HNF6) (AID 2282952). As to conditions: HepG2 Attagene cis-factorial HNF6 reporter transcription; actives raise or lower the signal. The method, boiled down: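 HepG2, transient MRTU transfection (cis promoters); 24 h chemical exposure; total RNA → oligo(dT) RT → PCR → 6-FAM labelling → HpaI cut → CE; bidirectional fit vs DMSO.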

In experiment [7] the target is Heat shock factor protein 1 (Homo sapiens) (UniProt Q00613). Kind of experiment: ATG_HSE_CIS: Attagene CIS-FACTORIAL HepG2 Assay for human Heat Shock Transcription Factor 1 (HSE) (AID 2282953). As to conditions: HepG2 HSE cis-reporter, Attagene RNA transcription; actives raise or lower the signal. Put shortly:
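After a 24 h incubation with test chemical, transfected HepG2 cells were harvested for RNA; reporter transcripts were measured by RT-PCR and capillary electrophoresis. Values reflect gain or loss of signal relative to DMSO.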

The nature of experiment [8]: ATG_MRE_CIS: Attagene CIS-FACTORIAL HepG2 Assay for human Metal Responsive Element (MRE) (AID 2282954). As to conditions: HepG2 MRE cis-reporter transcription, Attagene multiplex; actives raise or lower the signal. The method, boiled down:
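Step one: transfect HepG2 with cis-regulated reporter units. Step two: dose 24 h. Step three: isolate RNA, RT-PCR, 6-FAM label, HpaI digest, capillary electrophoresis. Fit bidirectionally to DMSO.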

In experiment [9] the target is Paired box protein Pax-6 (Homo sapiens) (UniProt P26367). The experiment can be described thus: ATG_Pax6_CIS: Attagene CIS-FACTORIAL HepG2 Assay for human Paired Box 6 (PAX6) (AID 2282956). As to conditions: HepG2 CIS-FACTORIAL PAX6 reporter transcription, RNA readout; actives raise or lower the signal. The method, boiled down: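 HepG2 cells transiently transfected with cis-promoter-driven multiplexed reporter units sensing endogenous transcription factor activity; 24 h chemical exposure. Reporter mRNA quantified by RT-PCR, 6-FAM labelling, HpaI digestion and capillary electrophoresis; bidirectional fit versus DMSO baseline.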
Paired box protein Pax-6 (Homo sapiens), sequence (P26367 whole entry, looked up): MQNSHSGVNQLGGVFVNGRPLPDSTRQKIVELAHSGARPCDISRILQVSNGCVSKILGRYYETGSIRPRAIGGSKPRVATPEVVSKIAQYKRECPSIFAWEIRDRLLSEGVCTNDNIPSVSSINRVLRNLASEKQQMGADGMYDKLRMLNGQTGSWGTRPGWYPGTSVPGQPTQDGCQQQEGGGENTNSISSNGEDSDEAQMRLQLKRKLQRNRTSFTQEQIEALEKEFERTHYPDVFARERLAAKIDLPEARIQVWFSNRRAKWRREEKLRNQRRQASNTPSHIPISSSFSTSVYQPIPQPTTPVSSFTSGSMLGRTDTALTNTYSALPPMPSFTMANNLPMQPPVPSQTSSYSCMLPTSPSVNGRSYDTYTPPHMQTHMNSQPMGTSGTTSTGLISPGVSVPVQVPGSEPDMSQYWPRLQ

Experiment [10] can be described thus: ATG_PXRE_CIS: Attagene CIS-FACTORIAL HepG2 Assay for human Pregnane X Receptor Element (PXRE) (AID 2282957). As to conditions: HepG2 Attagene CIS-FACTORIAL PXRE reporter, mRNA; actives raise or lower the signal. Put shortly:
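Transfect HepG2 with MRTUs (cis promoter elements); dose chemical, incubate 24 h; isolate RNA, RT with oligo(dT), PCR, 6-FAM label, HpaI cut, CE. Gain/loss fit vs DMSO.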

Experiment [11] can be described thus: ATG_RORE_CIS: Attagene CIS-FACTORIAL HepG2 Assay for human RAR-related Orphan Receptor Element (RORE) (AID 2282959). As to conditions: HepG2 Attagene cis-factorial RORE reporter, mRNA; actives raise or lower the signal. Put shortly: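 Transient MRTU transfection of human HepG2 liver cells (FuGene 6); 24 h compound exposure; TriZol RNA, oligo(dT) RT, PCR, FAM labeling, HpaI cut, CE fragment analysis. DMSO = negative control/baseline.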

Experiment [12] can be described thus: ATG_Sox_CIS: Attagene CIS-FACTORIAL HepG2 Assay for human SRY-box transcription factor (SOX) (AID 2282960). As to conditions: HepG2 Attagene cis-factorial SOX reporter, mRNA; actives raise or lower the signal. The method, boiled down:
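Endogenous factor activity in human liver HepG2 cells carrying transfected cis-regulated reporter units. RNA taken 24 h post-dose, reverse-transcribed, PCR-amplified and sized by capillary electrophoresis. Gain or loss of signal fitted relative to DMSO.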

In experiment [13] the target is Transcription factor Sp1 (Homo sapiens) (UniProt P08047). The experiment can be described thus: ATG_Sp1_CIS: Attagene CIS-FACTORIAL HepG2 Assay for human Specificity Protein 1 (Sp1) (AID 2282961). As to conditions: HepG2 Sp1 cis-reporter transcription, actives raise or lower the signal. The method, boiled down: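 Transient MRTU-transfected HepG2, 24 h compound exposure. Total RNA → oligo(dT) RT → PCR of reporter → 6-FAM primer extension → HpaI digest → CE. Endpoint fitted both directions vs DMSO.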
Transcription factor Sp1 (Homo sapiens), sequence (P08047 whole entry, looked up): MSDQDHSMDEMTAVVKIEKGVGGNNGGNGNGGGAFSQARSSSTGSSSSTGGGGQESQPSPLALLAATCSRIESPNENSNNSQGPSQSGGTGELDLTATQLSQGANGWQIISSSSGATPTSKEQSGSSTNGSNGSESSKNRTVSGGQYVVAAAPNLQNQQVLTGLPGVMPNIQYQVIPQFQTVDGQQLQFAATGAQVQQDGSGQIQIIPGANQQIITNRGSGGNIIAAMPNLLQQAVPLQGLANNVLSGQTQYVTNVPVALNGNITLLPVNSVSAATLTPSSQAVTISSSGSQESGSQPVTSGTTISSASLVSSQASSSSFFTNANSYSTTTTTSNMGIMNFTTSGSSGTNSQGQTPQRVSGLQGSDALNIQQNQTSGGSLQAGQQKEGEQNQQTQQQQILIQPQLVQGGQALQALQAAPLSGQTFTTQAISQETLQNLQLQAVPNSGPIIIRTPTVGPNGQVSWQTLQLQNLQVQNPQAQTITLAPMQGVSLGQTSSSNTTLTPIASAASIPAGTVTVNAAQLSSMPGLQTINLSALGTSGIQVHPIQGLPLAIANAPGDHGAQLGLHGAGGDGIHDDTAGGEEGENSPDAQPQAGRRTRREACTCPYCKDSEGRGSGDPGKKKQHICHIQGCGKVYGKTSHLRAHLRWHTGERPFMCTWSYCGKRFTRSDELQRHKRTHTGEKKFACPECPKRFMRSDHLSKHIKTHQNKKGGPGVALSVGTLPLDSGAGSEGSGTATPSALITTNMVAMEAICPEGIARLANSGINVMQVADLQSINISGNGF

The nature of experiment [14]: ATG_SREBP_CIS: Attagene CIS-FACTORIAL HepG2 Assay for human Sterol Regulatory Element Binding (SREBP) (AID 2282962). As to conditions: HepG2 Attagene cis-factorial SREBP reporter, mRNA; actives raise or lower the signal. The method, boiled down:
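HepG2 cells transiently transfected with multiplexed cis-promoter reporter units sensing endogenous transcription factors; reporter mRNA measured 24 h after dosing by RT-PCR, 6-FAM labeling, HpaI digestion and capillary electrophoresis. Bidirectional fit versus DMSO.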

In experiment [15] the target is Signal transducer and activator of transcription 3 (Homo sapiens) (UniProt P40763). The experiment can be described thus: ATG_STAT3_CIS: Attagene CIS-FACTORIAL HepG2 Assay for human Signal Transducer and Activator of Transcription 3 (STAT3) (AID 2282963). As to conditions: HepG2, Attagene cis-factorial STAT3 reporter transcription; actives raise or lower the signal. Put shortly:
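Transcript-level reporter assay. HepG2 transient MRTU transfection, 24 h exposure, fluorescence detection after RT-PCR and CE; DMSO baseline.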

Experiment [16] can be described thus: ATG_TA_CIS: Attagene CIS-FACTORIAL HepG2 Assay for human TA Basal Promoter (AID 2282964). As to conditions: HepG2 Attagene CIS-factorial TA basal promoter reporter; actives raise or lower the signal. The method, boiled down:
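Multiplexed mRNA reporter assay, HepG2, 24 h. Reporter cDNA amplified, 6-FAM primer-extended, HpaI-cut, CE-sized; DMSO = negative control and baseline.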

Experiment [17] is described as follows: ATG_TCF_b_cat_CIS: Attagene CIS-FACTORIAL HepG2 Assay for human T-Cell-Factor with beta-catenin (TCF/b-cat) (AID 2282965). As to conditions: HepG2 TCF/beta-catenin cis-reporter transcription, actives raise or lower the signal. Put shortly: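 Using capillary electrophoresis as the read-out, labelled reporter cDNA fragments from transiently transfected HepG2 were sized and quantified. Exposure lasted 24 hours; activity in either direction was referenced to DMSO.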

Experiment [18] can be described thus: ATG_PBREM_CIS: Attagene CIS-FACTORIAL HepG2 Assay for human Phenobarbital-responsive Enhancer Module (PBREM) (AID 2282955). As to conditions: HepG2 PBREM cis-reporter, Attagene multiplexed transcription; actives raise or lower the signal. The method, boiled down:
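Endogenous transcription factors in human liver HepG2 cells drive a PBREM cis-element reporter, whose transcript level after 24 h treatment is quantified by RT-PCR with capillary electrophoresis; activity fitted in both directions against DMSO.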

The nature of experiment [19]: ATG_PPRE_CIS: Attagene CIS-FACTORIAL HepG2 Assay for human Peroxisome Proliferator-activated Response Element (PPRE) (AID 2282958). As to conditions: HepG2 PPRE cis-element reporter, Attagene transcription factor profiling; actives raise or lower the signal. Put shortly: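 HepG2, transient MRTU transfection (cis promoter elements, endogenous TFs). 24 h dosing. RNA → oligo(dT) RT → PCR → 6-FAM primer extension → HpaI digest → CE. Bidirectional fit vs DMSO.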

Hepatocyte nuclear factor 6 (Homo sapiens), sequence (Q9UBC0 whole entry, looked up): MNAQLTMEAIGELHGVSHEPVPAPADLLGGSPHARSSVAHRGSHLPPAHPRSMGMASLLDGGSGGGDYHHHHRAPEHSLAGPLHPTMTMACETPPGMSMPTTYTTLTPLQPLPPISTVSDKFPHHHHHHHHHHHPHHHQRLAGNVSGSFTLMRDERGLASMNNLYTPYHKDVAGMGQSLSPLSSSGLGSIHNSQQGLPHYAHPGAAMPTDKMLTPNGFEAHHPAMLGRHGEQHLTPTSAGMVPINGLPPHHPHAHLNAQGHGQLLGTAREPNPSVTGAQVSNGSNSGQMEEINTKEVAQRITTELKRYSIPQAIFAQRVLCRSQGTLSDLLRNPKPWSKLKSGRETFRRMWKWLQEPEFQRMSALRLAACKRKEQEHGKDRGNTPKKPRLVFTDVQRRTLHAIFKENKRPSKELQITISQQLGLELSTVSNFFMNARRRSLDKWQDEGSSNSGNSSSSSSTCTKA
Signal transducer and activator of transcription 3 (Homo sapiens), sequence (P40763 whole entry, looked up): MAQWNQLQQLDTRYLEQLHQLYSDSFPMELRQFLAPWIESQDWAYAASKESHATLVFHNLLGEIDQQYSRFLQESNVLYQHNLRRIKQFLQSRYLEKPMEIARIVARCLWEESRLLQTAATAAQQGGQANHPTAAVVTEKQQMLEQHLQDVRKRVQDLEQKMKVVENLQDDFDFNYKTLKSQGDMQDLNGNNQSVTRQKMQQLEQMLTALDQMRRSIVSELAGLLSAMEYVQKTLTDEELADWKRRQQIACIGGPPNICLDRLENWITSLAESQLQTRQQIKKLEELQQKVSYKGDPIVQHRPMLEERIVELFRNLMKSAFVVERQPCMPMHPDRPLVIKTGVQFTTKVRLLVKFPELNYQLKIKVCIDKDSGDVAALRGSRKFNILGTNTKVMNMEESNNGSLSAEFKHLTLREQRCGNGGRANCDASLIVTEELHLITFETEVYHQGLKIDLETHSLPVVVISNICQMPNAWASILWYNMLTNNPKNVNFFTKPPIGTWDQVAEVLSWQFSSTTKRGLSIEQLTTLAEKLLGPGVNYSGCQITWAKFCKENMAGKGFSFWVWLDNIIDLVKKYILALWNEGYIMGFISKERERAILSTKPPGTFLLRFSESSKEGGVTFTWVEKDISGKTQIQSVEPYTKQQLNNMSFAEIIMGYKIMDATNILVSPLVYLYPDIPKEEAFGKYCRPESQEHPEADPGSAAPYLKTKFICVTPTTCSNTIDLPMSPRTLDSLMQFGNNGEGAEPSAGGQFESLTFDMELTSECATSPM
Hypoxia-inducible factor 1-alpha (Homo sapiens), sequence (Q16665 whole entry, looked up, the tested form may be a part): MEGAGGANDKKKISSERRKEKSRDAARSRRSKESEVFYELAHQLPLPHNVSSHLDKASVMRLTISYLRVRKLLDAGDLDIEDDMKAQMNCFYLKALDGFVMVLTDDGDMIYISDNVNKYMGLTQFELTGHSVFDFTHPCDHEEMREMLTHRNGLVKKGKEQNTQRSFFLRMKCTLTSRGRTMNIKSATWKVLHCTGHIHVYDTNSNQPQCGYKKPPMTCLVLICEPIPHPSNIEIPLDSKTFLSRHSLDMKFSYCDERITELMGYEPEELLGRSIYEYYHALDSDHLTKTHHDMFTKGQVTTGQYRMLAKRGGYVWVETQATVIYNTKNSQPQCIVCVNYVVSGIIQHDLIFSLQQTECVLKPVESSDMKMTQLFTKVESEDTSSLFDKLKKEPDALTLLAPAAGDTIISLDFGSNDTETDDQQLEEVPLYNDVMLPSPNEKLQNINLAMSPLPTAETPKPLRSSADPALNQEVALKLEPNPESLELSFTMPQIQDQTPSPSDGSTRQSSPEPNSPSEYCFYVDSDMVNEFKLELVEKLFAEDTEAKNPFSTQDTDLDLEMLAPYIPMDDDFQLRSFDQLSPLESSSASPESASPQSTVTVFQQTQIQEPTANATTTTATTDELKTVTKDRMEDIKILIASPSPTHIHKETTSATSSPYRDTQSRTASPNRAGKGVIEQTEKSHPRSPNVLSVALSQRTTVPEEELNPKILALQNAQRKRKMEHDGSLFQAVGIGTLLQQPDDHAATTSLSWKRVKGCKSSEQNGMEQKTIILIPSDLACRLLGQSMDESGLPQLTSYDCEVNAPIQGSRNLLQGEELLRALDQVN
Heat shock factor protein 1 (Homo sapiens), sequence (Q00613 whole entry, looked up): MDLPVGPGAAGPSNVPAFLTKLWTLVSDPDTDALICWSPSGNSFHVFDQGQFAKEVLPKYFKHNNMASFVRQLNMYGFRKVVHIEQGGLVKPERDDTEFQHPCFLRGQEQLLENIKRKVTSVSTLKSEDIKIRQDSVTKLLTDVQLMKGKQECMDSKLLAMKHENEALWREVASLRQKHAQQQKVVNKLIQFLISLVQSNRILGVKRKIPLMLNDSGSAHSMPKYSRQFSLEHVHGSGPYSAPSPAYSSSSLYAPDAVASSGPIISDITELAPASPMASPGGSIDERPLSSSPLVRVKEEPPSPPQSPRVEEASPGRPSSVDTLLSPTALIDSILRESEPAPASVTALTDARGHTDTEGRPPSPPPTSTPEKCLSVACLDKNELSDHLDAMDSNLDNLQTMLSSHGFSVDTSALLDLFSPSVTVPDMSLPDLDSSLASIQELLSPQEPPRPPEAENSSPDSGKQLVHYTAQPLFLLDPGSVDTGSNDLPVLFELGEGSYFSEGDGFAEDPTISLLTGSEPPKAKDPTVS

By AC50 is commonly meant the concentration at which the activity in the assay is half-maximal. Regarding `Cc1ccc(C(C)C)cc1O`, the compound was classed as inactive in [1], in experiment [2], in experiment [3], in [4], in experiment [5] and in experiment [6]. The result in [7], in experiment [8], in [9], in experiment [11], in experiment [12] and in experiment [13] was inactive. The call in experiment [14], in [15], in [16] and in experiment [17] was inactive. Also, the AC50 in experiment [10] was 14.2 µM (active).

Take `CCCc1ccccc1O`: the outcome in experiment [1], in experiment [2], in experiment [3], in [4], in [5] and in experiment [6] was inactive. The outcome in experiment [8], in [18], in [9], in experiment [11], in experiment [12] and in [13] was inactive. Also, the compound was called inactive in experiment [14], in experiment [15], in [16] and in [17]. In addition, in [10], the AC50 was 56 µM (active).

`Nc1ccc(S(=O)(=O)O)c(N)c1`: the compound was classed as inactive in experiment [1], in experiment [2], in [3], in experiment [4], in experiment [5] and in experiment [6]. Besides, the compound was classed as inactive in experiment [7], in experiment [8], in experiment [10], in experiment [12], in experiment [13] and in experiment [14]. Besides, the result in experiment [16] and in [17] was inactive.

Take `CCCCC(CC)COC(=O)/C=C\C(=O)OCC(CC)CCCC` (configuration not stated): the compound was called inactive in experiment [1], in [2], in [3], in [4], in experiment [8] and in [18]. Also, the compound was classed as inactive in [9], in [12], in [13], in experiment [14], in [15] and in experiment [16]. The compound was classed as inactive in experiment [17]. Also, the AC50 in experiment [5] is 21.2 µM (active); in experiment [6], 171 µM (active); in experiment [10] it was 4.85 µM (active); in experiment [19], 100 µM (active); in experiment [11], 100 µM (active).

Regarding `O=C(O)CCSCCC(=O)O`, the result in [1], in experiment [2], in experiment [3], in experiment [4], in experiment [5] and in experiment [6] was inactive. For the same compound, the call in [7], in [18], in experiment [9], in experiment [19], in experiment [11] and in [12] was inactive. Besides, the compound was called inactive in [13], in experiment [14], in [15], in experiment [16] and in experiment [17]. Besides, the AC50 in [10] is 54.3 µM (active).

For `CC(c1cc2ccccc2s1)N(O)C(N)=O` (configuration not stated), the compound was classed as inactive in experiment [1], in experiment [2], in experiment [3], in [4], in [5] and in experiment [6]. Further, the compound was classed as inactive in experiment [7], in [8], in experiment [9], in [10], in experiment [12] and in experiment [13]. The result in experiment [14], in experiment [15] and in experiment [16] was inactive.

On to `COc1ccnc(CS(=O)c2nc3cc(OC(F)F)ccc3[nH]2)c1OC` (configuration not stated), for which the result in experiment [1], in experiment [2], in [3], in experiment [4], in experiment [5] and in experiment [6] was inactive. The call in experiment [7], in [18], in experiment [9], in experiment [19], in experiment [11] and in experiment [12] was inactive. In addition, the call in experiment [13], in experiment [14], in [15], in experiment [16] and in experiment [17] was inactive. The AC50 in [10] was 8.07 µM (active).

As to `CN(C)C(=N)N=C(N)N`, the result in experiment [1], in experiment [2], in experiment [3], in experiment [4], in experiment [5] and in [6] was inactive. Further, the compound was classed as inactive in experiment [8], in experiment [9], in [10], in [19], in experiment [12] and in experiment [13]. The call in experiment [14], in experiment [15] and in experiment [16] was inactive.
